Our source for the outcome values is PubChem BioAssay AID651692 (Broad Institute, 2012).

The nature of this experiment: cytotoxicity toward MDA-MB-231 breast cancer cells – cell-based, CellTiter-Glo luminescence, cherry-pick, cytotoxicity control for RAD54 inhibitor project, dose response (AID 651692).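 Note: more negative values mean stronger loss of viable cell signal.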 The conditions noted are these: MDA-MB-231 viability, 24 h; series mostly up to 26 µM. In general terms: Cellular ATP, detected with luciferase, serves as a proxy for viable cell number.

Entries with a potency or affinity are not part of this list. Calls of active or inactive are those of the source.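 Rule for the calls: active = fitted half-maximal concentration for loss of cell signal no higher than twice the top valid tested concentration; inconclusive = flat curve at 30 to 70% inhibition, or poor fit; inactive = flat within 30%, signal rise, or potency above limit.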

Consider `CN(C)CCCNc1ncnc2sc(-c3ccccc3)cc12`, for which the result was inactive.
As to `CN(C)c1cc(NC(=O)CNC(C)(C)C)c2ccccc2n1`, the result was inactive.
On to `c1ccc(-c2cc(NCCN3CCCCC3)c3ccccc3n2)cc1`, for which the compound was called inactive.
Regarding `COc1ccc(C(=O)CN2CCN(CCN3C(=O)c4cccc5cccc(c45)C3=O)CC2)cc1`, the result was inactive.
Then `O=C(Nc1cccc([N+](=O)[O-])c1)c1cc(S(=O)(=O)N2CCOCC2)cs1`, with “inactive”; and `COc1ccccc1CNC(=O)c1cccs1`, with “inactive”; and `Cc1cccc2c1-c1sc(C(=O)NCCCN3CCCC(C)C3)cc1CO2` (centres undefined), with “inactive”.
In the case of `Oc1cccc(Nc2c3ccccc3nc3ccccc23)c1`, the compound was classed as inactive.
`Cc1ccc2nc3c(c(N)c2c1)CCN3c1ccccc1`: the compound was classed as inactive.
Then `COc1ccc(-c2nc(NCCCN(C)C)c3ccccc3n2)cc1`, with “inactive”; and `CCOC(=O)c1c(NC(=O)c2ccc(S(=O)(=O)N3CCOCC3)cc2)sc2c1CCN(C)C2`, with “inactive”.
Then `COc1cc2nc(N3CCNCC3)nc(N)c2cc1OC`, with “inactive”; and `COc1ccc(Nc2cc(C)nc3ccc(OC)cc23)cc1`, with “inactive”; and `O=c1cc(CSc2n[nH]c(=O)n2C2CC2)c2ccc(O)cc2o1`, with “inactive”.
With `COc1ccc(Cc2c(-c3ccc(OC)c(OC)c3)nc3c(C)cc(Br)cn23)c(C)c1`, the compound was called inactive.
As for `CCOC(=O)c1cnc2ccc(C)cc2c1NCCN1CCOCC1`, the entry is “inactive”; as for `COC(=O)c1c(NC(=O)c2ccc(S(=O)(=O)N3CCOCC3)cc2)sc2c1CCN(C(C)C)C2`, “inactive”.
For `Oc1ccccc1-c1nc(NCCN2CCOCC2)c2ccccc2n1`, the compound was called inactive.
`COc1ccc(Nc2nc(N3CCCCC3)nc3ccccc23)c(OC)c1`: the compound was classed as inactive.
